activity, negative = inhibition and AC50 data for 71 compounds are collected here from PubChem BioAssay AID1851 (National Center for Advancing Translational Sciences (NCATS), 2009).

In general, AC50 refers to the midpoint of the concentration-response curve, whichever way the signal moves.

Molecules are shown by their SMILES. Out of some 16,000 compounds screened, about 5,100 (32%) were called active. Another 25% or so got no clear call; they are omitted. Some of the results follow. Unmarked numbers belong to inactive results. The call rests on the fitted dose curve; in most records, active means well fitted curve in the direction sought with a large enough effect; inconclusive means small, poorly fitted or top-dose-only effect, or effect the other way; inactive means no such curve, though single readings can be large or run the other way.
On the % scale 0 is the no-effect control and ±100 the full control effect.

Sequence of Cytochrome P450 3A4 (Homo sapiens) (P08684 whole entry, looked up): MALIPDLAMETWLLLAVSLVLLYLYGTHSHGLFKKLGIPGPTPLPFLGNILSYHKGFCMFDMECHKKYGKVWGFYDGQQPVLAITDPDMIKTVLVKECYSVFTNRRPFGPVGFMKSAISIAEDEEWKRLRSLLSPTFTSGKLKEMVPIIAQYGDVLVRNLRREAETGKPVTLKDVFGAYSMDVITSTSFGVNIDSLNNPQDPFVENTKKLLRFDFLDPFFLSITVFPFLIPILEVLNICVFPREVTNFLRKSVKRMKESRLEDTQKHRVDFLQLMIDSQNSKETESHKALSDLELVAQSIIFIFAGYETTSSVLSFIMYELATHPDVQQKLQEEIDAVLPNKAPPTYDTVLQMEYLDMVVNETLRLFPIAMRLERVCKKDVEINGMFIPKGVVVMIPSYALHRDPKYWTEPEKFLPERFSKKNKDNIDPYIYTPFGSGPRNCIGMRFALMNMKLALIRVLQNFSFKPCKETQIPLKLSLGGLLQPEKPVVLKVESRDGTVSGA

The assay has as its target Cytochrome P450 3A4 (Homo sapiens) (UniProt P08684). Kind of assay: Cytochrome panel assay with activity outcomes. To be noted: recombinant CYP, pro-luciferin dealkylation, luminescence, p450-cyp3a4; series mostly up to 57.1 µM.
`COC(=O)C/C=C\[C@H](C)[C@@H](OC)c1ccccc1Br`: the activity, negative = inhibition is -22.3% [at 11.4 µM]. Turning to `COc1cccc(-c2nc(NCCc3c[nH]c4ccc(OC)cc34)c3ccccc3n2)c1`, the AC50 was 2 µM (active). On the same count and under the same terms, the result for `Cc1ccc(Nc2nc(Cl)nc(N(C)C#N)n2)cc1` reads 11.2 µM (active); that for `c1ccc(CNc2ncncc2-c2ccoc2)cc1`, 2 µM (active); that for `CCOC(=O)N1CCN(C(=O)c2ccc(OC)c(OC)c2)CC1`, “inactive”.

On to `NNC(=O)CNC(c1ccccc1)c1cc(Br)ccc1NC(=O)c1ccccc1Br` (stereo unspecified), for which the AC50 was 0.794 µM (active).

With `CCN(CC)Cc1c(O)c(Cl)cc2c3c(c(=O)oc12)CCCC3`, the AC50 result is “inactive”. Regarding `Cc1cccc(C)c1NC(=O)Nc1ccc(S(N)(=O)=O)cc1`, the activity, negative = inhibition was -9.51% [at 11.4 µM]. In the case of `O=c1[nH]c(SCc2c(Cl)c(Cl)c(Cl)c(Cl)c2Cl)nc(=S)[nH]1`, the AC50 was 3.16 µM (active).

`COc1ccccc1-c1ccc2ncnc(N3CCOCC3)c2c1`: the AC50 is 6.31 µM (active).

As to `CC(C)NC[C@H](O)c1cc(O)cc(O)c1`, the AC50 entry is “inactive”. Same read-out and setting: the result for `O=C(c1cccc(F)c1)N1CCC2(CCCN(Cc3cc(C(F)(F)F)cc(C(F)(F)F)c3)C2)CC1` reads 10 µM (active); that for `O=C(c1ccncc1)N1CCC2(CC1)CCN(c1ccccc1)CC2`, “inactive”; that for `NCCCCC(=O)O`, “inactive”. Still for that read-out and setting: the result for `CCCC[C@@H]1C[C@H]1C(NC(=O)c1ccco1)c1ccc(C(=O)OC)cc1` (stereo partly specified) reads 15.8 µM (active); that for `C=CC(=O)NC(C)(C)Cc1ccccc1`, 15.8 µM (active); that for `O=C(c1ccc(Cl)c(Cl)c1)c1cc(-c2ccccn2)c(N2CCOCC2)s1`, 14.1 µM (active). On the same count and under the same terms, the result for `C#CCn1c(=O)c2c(ncn2C)n(C)c1=O` reads “inactive”. For the compound `Nc1ccccc1SCc1csc(-c2ccc(Cl)cc2)n1`, the AC50 is 1 µM (active). Turning to `CCOC(=O)c1cnc(-c2ccccc2)nc1Oc1cccc(Cl)c1`, the AC50 result was “inactive”.

`Cn1c(=O)n(CC#N)c2ccccc21`: the activity, negative = inhibition is -1.21% [at 2.29 µM].

For the compound `CC(C)(C)c1ccc(O)c(CN(Cc2cc(C(C)(C)C)ccc2O)C2CCCCC2)c1`, the activity, negative = inhibition was -3.22% [at 11.4 µM]. Regarding `O=C(NC(=S)Nc1ccc2c(c1)OCO2)c1ccccc1`, the AC50 is 0.631 µM (active).

With `CCOC(=O)c1[nH]c2ccc(Cl)cc2c1-c1ccccc1`, the AC50 entry was “inactive”. Regarding `C[C@@H]1c2cccc(O)c2C(O)=C2C(=O)[C@@]3(O)C(O)=C(C(N)=O)C(=O)[C@@H](N(C)C)[C@@H]3[C@@H](O)[C@@H]21`, the AC50 entry was “inactive”. For the compound `CCC(=O)N1CCc2cc(S(=O)(=O)NC(C(=O)NCc3ccc(F)cc3)C(C)C)ccc21` (stereo unspecified), the AC50 was 7.08 µM (active). On the same count and under the same terms, the result for `O=C(O)c1ccccc1C(=O)NCc1ccc(F)cc1` reads “inactive”; that for `Nc1ncnc2c1nc(Sc1ccc(Cl)cc1)n2[C@@H]1O[C@H]2COP(=O)(O)O[C@@H]2[C@H]1O`, “inactive”; that for `COc1ccc2c(c1)OC1=C(C(=O)CCC1)C2C1=C(O)CCCC1=O` (stereo unspecified), “inactive”. For `C/C(CCC(=O)OC[C@@H]1O[C@H](C#Cc2ccccc2)C=C[C@@H]1Oc1ccc(C)cc1)=N/OC[C@@H](O)[C@H]1O[C@H]2OC(C)(C)O[C@H]2[C@@H]1O`, the AC50 was 3.98 µM (active). As to `CC(=O)c1c(C(C)=O)c(C)n(NC(=O)c2ccncc2)c1C`, the AC50 result is “inactive”. As to `CCCCNC(=O)CSc1nc2cc(OC)c(OC)cc2c(=O)n1Cc1ccc(OC)cc1`, the AC50 was 2.82 µM (active). With `O=C(CCc1ccccc1)Nc1ncn[nH]1`, the AC50 entry is “inactive”. With `COc1ccccc1CN1CCCC2(CCN(S(C)(=O)=O)CC2)C1`, the AC50 entry is “inactive”. Take `Cc1cc(C)c(C#N)c(SCC(=O)C(C)(C)C)n1`: the activity, negative = inhibition was -0.356% [at 2.29 µM]. In the case of `O[C@@H](c1cc([C@@]23C[C@H]4CC[C@@H]2C[C@H](C4)C3)nc2c(Cl)cc(Cl)cc12)[C@@H]1CCCCN1`, the activity, negative = inhibition was -22.3% [at 11.4 µM].

As for `Cc1ccc(CNC(=O)C2CCC(=O)N2C2CCCCC2)cc1` (stereo unspecified), the AC50 was 7.94 µM (active).

Consider `CC(C)c1cccc2nc3c(c([Si](C)(C)C)c12)Cn1c-3cccc1=O`, for which the AC50 is 10 µM (active). For the compound `COC(=O)c1ccccc1OCC(=O)N1CCN(c2ccc(OC)cc2)CC1`, the activity, negative = inhibition was -29.6% [at 11.4 µM].

Turning to `CCOc1cccc(NC(=O)CSc2nc(C)c3c(c2C#N)CCCC3)c1`, the activity, negative = inhibition was -6.34% [at 11.4 µM]. As to `Cc1ccc(NC(=O)c2cc(NC(=O)CCC(=O)O)ccc2N2CCCCC2)cc1`, the AC50 entry was “inactive”. The same measure, in the same setting: the result for `c1ccc(CNc2ncnc3ccc(-c4cccnc4)cc23)cc1` reads 1.26 µM (active). The same measure, in the same setting: with `CN(C)S(=O)(=O)Oc1ccsc1C(=O)Nc1ccc(Cl)cc1` the figure was 15.8 µM (active); with `Cc1ccc(C)c(NC(=O)C2C3CCCC2C3c2ccccc2)c1` (stereo unspecified), “inactive”. `Oc1ccc(CNCc2ccccc2)c2cccnc12`: the activity, negative = inhibition is -8.41% [at 11.4 µM]. Regarding `O=C(N/N=C\c1cn(-c2ccccc2)nc1-c1ccccc1)c1ccc(Br)o1`, the AC50 is 3.98 µM (active). Take `CC(C)(C)c1ccc(CN(Cc2ccco2)Cc2nnnn2C2CCCC2)cc1`: the AC50 is 1.41 µM (active).

With `COc1ccccc1OCCn1cc(C(=O)c2ccco2)c2ccccc21`, the AC50 is 3.98 µM (active).

For the compound `c1cnc(Nc2nc(-c3ccc4ccccc4c3)cs2)nc1`, the AC50 result was “inactive”. In the case of `O=C(N[C@@H](c1ccccc1)[C@@H]1C[C@H]1C(=O)NCc1ccccn1)OCc1ccccc1`, the AC50 was 6.31 µM (active). In the case of `N#Cc1cccc(NC(=O)N2CCCC3(CCN(C(=O)c4cc(C(F)(F)F)cc(C(F)(F)F)c4)CC3)C2)c1`, the AC50 was 10 µM (active). The same measure, in the same setting: the result for `O=C(c1cnccn1)N1CCC[C@@]2(CCN(Cc3ccncc3)C2)C1` reads 15.8 µM (active). The same measure, in the same setting: with `CC(NC(=O)c1ccc(Cn2cc([N+](=O)[O-])cn2)o1)c1ccccc1` (stereo unspecified) the figure was 25.1 µM (active); with `CCOC(=O)CSc1nc(-c2ccccc2)nc2ccccc12`, “inactive”; with `COC(=O)C1=C(NC(=O)c2ccc(C)c(C)c2)CCS1`, 28.2 µM (active). For `CC1(C)S[C@@H]2[C@H](NC(=O)[C@@H](NC(=O)N3CCNC3=O)c3ccccc3)C(=O)N2[C@H]1C(=O)O`, the AC50 entry is “inactive”. In the case of `CN(C)Cc1cc(O)c(O)c(CN(C)C)c1`, the activity, negative = inhibition is -13.7% [at 11.4 µM]. As for `CC(=O)NCCn1c(SCC(=O)NCc2ccco2)nc2ccccc2c1=O`, the AC50 was 15.8 µM (active). Take `Cc1cccc(NC(=O)NNC(=O)c2cc(-c3ccccc3Cl)nc3ccccc23)c1`: the AC50 was 3.98 µM (active).

Turning to `Cc1ccc(Cn2nnc3c(=O)[nH]c(C4CCCN(C(=O)Nc5ccc(F)cc5F)C4)nc32)cc1` (stereo unspecified), the AC50 was 7.08 µM (active).

With `CCOc1ccc(Cc2nc(C)c(CC(=O)N3CCOCC3)c(=O)[nH]2)cc1`, the activity, negative = inhibition was 1.75% [at 11.4 µM]. As to `COc1ccccc1CN1CCC2(CC1)CCN(S(C)(=O)=O)CC2`, the AC50 result is “inactive”.

In the case of `COC(=O)[C@@]1(Cc2ccc(OC)cc2)[C@H]2c3cc(C(=O)N4CCCC4)n(Cc4ccc(C(F)(F)F)nc4)c3C[C@H]2CN1C(=O)c1ccccc1`, the AC50 was 3.16 µM (active). With `Nc1ccc(N=Nc2ccc(-c3ccc(O)cc3)cc2)c2ccc(S(=O)(=O)O)cc12`, the activity, negative = inhibition is -11.1% [at 11.4 µM]. The same measure, in the same setting: with `Cc1c(NC(=O)C(Sc2ccccc2)c2ccccc2)cccc1[N+](=O)[O-]` (stereo unspecified) the figure was -28.3% [at 2.29 µM]. As to `Cc1cc2c(c(=O)o1)[C@@H](O)[C@H]1O[C@@H]1C2=O`, the activity, negative = inhibition is -17.6% [at 11.4 µM].

Take `CCS(=O)(=O)N1CCCC(C(=O)NCCCOC(C)C)C1` (stereo unspecified): the AC50 entry was “inactive”. For the compound `COc1ccccc1CCn1c(=O)c(-c2ccc(F)cc2)nc2cncnc21`, the AC50 was 3.98 µM (active).

For `Cc1ccc(-n2c(C)nnc2SCC(=O)N2CCc3ccccc3C2)cc1C`, the AC50 is 8.91 µM (active).

On to `CC[N+](CC)(CC(=O)Nc1c(C)cccc1C)Cc1ccccc1`, for which the AC50 entry is “inactive”. Regarding `N#Cc1c(-c2ccccc2)nc2n(c1=O)CCS2`, the AC50 result is “inactive”.
